Consider eight compounds from PubChem BioAssay (NCI).

Some test systems named below: HCT-15 colon; HT29 colon; SNB-75 CNS; SNB-19 CNS; U251 CNS; PC-3 prostate; SK-MEL-5 melanoma; UACC-62 melanoma; LOX IMVI melanoma; SK-MEL-28 melanoma; SK-MEL-2 melanoma; EKVX NSCLC; SN12C renal; UO-31 renal; TK-10 renal; ACHN renal; CAKI-1 renal; A498 renal; CCRF-CEM leukemia; MOLT-4 leukemia.
Assay in all cases: NCI-60 one-dose screen, 48 h (100 = growth as untreated, 0 = no growth, -100 = all killed)
Settings in all cases: 10 µM

This is part of a sample that, as a whole, favours compounds with a hit. Of some 83,000 tested, about 20% had one in any assay.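 Compound tested at a single concentration for 48 hours in 96-well plates; a percent growth value below 10 was scored as active.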 Values without a mark were called inactive. Active and inactive are the calls of the source.

For the compound `O=C(c1ccc(Cl)cc1)C1[C@H](c2ccc(Br)cc2)[C@@H](c2ccccc2)NC12C(=O)Nc1ccccc12` (stereo not given in full), the growth in the assay on HCT-15 colon was -2.63% (active); with HT29 colon, -52.2% (active); in the assay with SNB-75 CNS, 15%; with SNB-19 CNS, 15.9%; in the assay with U251 CNS it was -6.22% (active); in the assay on PC-3 prostate, 5.16% (active). The growth is -23.2% (active) with SK-MEL-5 melanoma; -60.6% (active) in the assay on UACC-62 melanoma; -100% (active) in the assay on LOX IMVI melanoma; -32.7% (active) in the assay with SK-MEL-28 melanoma; -62.7% (active) in the assay on SK-MEL-2 melanoma; 4.42% (active) with EKVX NSCLC. Besides, the growth with SN12C renal is -78.1% (active); in the assay on UO-31 renal, 2.46% (active); in the assay with TK-10 renal, 14.5%; in the assay with ACHN renal it was -5.73% (active); with CAKI-1 renal, 0.681% (active); in the assay with A498 renal, -23.5% (active). Also, the growth in the assay on CCRF-CEM leukemia is -0.656% (active); with MOLT-4 leukemia, -22.7% (active).

On to `Brc1ccc(/C=N/Nc2ncnc3sc4c(c23)CCN(Cc2ccccc2)C4)cc1`, for which the growth was 58.3% in the assay on HCT-15 colon; 4.77% (active) with HT29 colon; -7.37% (active) in the assay on SNB-75 CNS; 99.9% in the assay on SNB-19 CNS; 61.1% in the assay with U251 CNS; 61.6% in the assay on PC-3 prostate. Moreover, the growth in the assay on SK-MEL-5 melanoma is 94.8%; in the assay on UACC-62 melanoma it was 90.3%; with LOX IMVI melanoma, 46.9%; in the assay on SK-MEL-28 melanoma it was 41.9%; in the assay with SK-MEL-2 melanoma, 112%; with EKVX NSCLC it was 94.2%. Also, the growth was 64.4% with SN12C renal; 73.9% with UO-31 renal; 125% with TK-10 renal; 56.5% with ACHN renal; 70% with CAKI-1 renal; 117% in the assay with A498 renal. Also, the growth in the assay with CCRF-CEM leukemia was 22.5%; in the assay on MOLT-4 leukemia, 46.2%.

Turning to `O=C(CNc1nc(-c2ccccc2)cs1)Nc1ccc(Cl)cc1[N+](=O)[O-]`, the growth in the assay on HCT-15 colon was -78.5% (active); in the assay with HT29 colon, -14.8% (active); in the assay on SNB-75 CNS, -19.2% (active); with SNB-19 CNS, 5.15% (active); in the assay on U251 CNS, -52.1% (active); in the assay on PC-3 prostate it was 10.5%. The growth in the assay with SK-MEL-5 melanoma is -100% (active); in the assay on UACC-62 melanoma it was -70.5% (active); in the assay with LOX IMVI melanoma, -97.2% (active); in the assay with SK-MEL-28 melanoma, -69.4% (active); in the assay with SK-MEL-2 melanoma, -50.1% (active); in the assay with EKVX NSCLC, -8.05% (active). The growth with SN12C renal was -28.7% (active); with UO-31 renal, -56.4% (active); in the assay with TK-10 renal it was 0.433% (active); in the assay with ACHN renal it was -60.6% (active); with CAKI-1 renal, 2.07% (active); in the assay with A498 renal, 14.8%. Further, the growth in the assay on CCRF-CEM leukemia was 11.1%; in the assay with MOLT-4 leukemia, 3.2% (active).

On to `CC(=O)Nc1ccc(-n2cnc3cc(-c4ccc(O)cc4)ccc32)cc1C`, for which the growth with HCT-15 colon was 49.2%; in the assay with HT29 colon, 61.6%; in the assay with SNB-75 CNS, 58.4%; in the assay on SNB-19 CNS it was 58.4%; in the assay on U251 CNS, 47.7%; in the assay with PC-3 prostate, 58.5%. Also, the growth in the assay with SK-MEL-5 melanoma is 46.4%; in the assay on UACC-62 melanoma it was 42.9%; in the assay with LOX IMVI melanoma, 53.3%; in the assay with SK-MEL-28 melanoma, 51.8%; in the assay on SK-MEL-2 melanoma, 19.9%; in the assay on EKVX NSCLC, 61.6%. In addition, the growth is 40.4% in the assay on SN12C renal; 35.5% in the assay on UO-31 renal; 73.9% in the assay on TK-10 renal; 43.1% in the assay on ACHN renal; 44.2% in the assay on CAKI-1 renal; 92.1% with A498 renal. Moreover, the growth in the assay on CCRF-CEM leukemia is 65.1%; with MOLT-4 leukemia it was 64.7%.

Take `COc1ccc(/C(CSc2nnc(-c3c[nH]c4ccccc34)n2-c2ccccc2)=N/O)cc1`: the growth with HCT-15 colon was 15.3%; in the assay on HT29 colon, 32%; in the assay on SNB-75 CNS, 63.3%; in the assay on SNB-19 CNS it was 40.3%; in the assay on U251 CNS, 39.4%; with PC-3 prostate, 23.1%. Also, the growth with SK-MEL-5 melanoma is -10.2% (active); with UACC-62 melanoma it was 31.4%; in the assay with LOX IMVI melanoma it was -78.2% (active); in the assay with SK-MEL-28 melanoma, 37.4%; in the assay on SK-MEL-2 melanoma it was 5.87% (active); with EKVX NSCLC, 15.1%. In addition, the growth in the assay with SN12C renal is 45.8%; with UO-31 renal, 18.2%; in the assay with TK-10 renal it was 42.7%; in the assay on ACHN renal it was 22.3%; in the assay with CAKI-1 renal, 20.1%; in the assay on A498 renal it was 69.8%. Besides, the growth is 16.5% in the assay on CCRF-CEM leukemia and 16.7% in the assay on MOLT-4 leukemia.

Take `O=c1[nH]c2ccccc2cc1CSc1ccc(Nc2nccc(-c3ccc(C(F)(F)F)cc3)n2)cc1`: the growth was 29.7% in the assay with HCT-15 colon; 28.8% in the assay with HT29 colon; 19.1% in the assay on SNB-75 CNS; 33.1% in the assay on SNB-19 CNS; -26.4% (active) in the assay on U251 CNS; 43.8% with PC-3 prostate. Besides, the growth in the assay with SK-MEL-5 melanoma was 89.2%; in the assay on UACC-62 melanoma it was 81.9%; with LOX IMVI melanoma, 15.5%; in the assay with SK-MEL-28 melanoma, 78.7%; with SK-MEL-2 melanoma it was 85.4%; with EKVX NSCLC, 7.65% (active). Further, the growth in the assay with SN12C renal was -19.7% (active); with UO-31 renal, 5.37% (active); in the assay with TK-10 renal, -6.8% (active); in the assay on ACHN renal it was -29.1% (active); in the assay on CAKI-1 renal, 12.7%; in the assay with A498 renal, -50.2% (active). Moreover, the growth with CCRF-CEM leukemia is 75%; in the assay on MOLT-4 leukemia it was 55.6%.

`COc1ccc(C(=O)Nc2ccc(-c3ccc4c(c3)NC(=O)/C4=C\c3ccc[nH]3)cc2)cc1`: the growth is 15.2% in the assay with HCT-15 colon; 15.6% with HT29 colon; -11% (active) with SNB-75 CNS; 60.8% in the assay with SNB-19 CNS; 32.8% with U251 CNS; 27.5% in the assay with PC-3 prostate. Also, the growth in the assay with SK-MEL-5 melanoma is 49.1%; in the assay on UACC-62 melanoma it was 78.1%; with LOX IMVI melanoma, 5.2% (active); with SK-MEL-28 melanoma, 88.8%; in the assay on SK-MEL-2 melanoma it was 99.5%; in the assay with EKVX NSCLC, 7.85% (active). The growth with SN12C renal is 64.9%; with UO-31 renal, 81.3%; in the assay on TK-10 renal it was 98.8%; in the assay on ACHN renal it was 60.7%; in the assay on CAKI-1 renal it was 72.7%; in the assay on A498 renal it was 118%. The values for the growth with CCRF-CEM leukemia and in the assay on MOLT-4 leukemia were 26% and 55.6%, respectively.

With `Cc1ccc(-c2cc(C(=O)N=Nc3c(O)[nH]c4ccc(Br)cc34)c3ccccc3n2)cc1`, the growth with HCT-15 colon is 8.77% (active); in the assay on HT29 colon, 42.1%; in the assay with SNB-75 CNS, 102%; in the assay with SNB-19 CNS, 61.1%; with U251 CNS, 21.7%; in the assay with PC-3 prostate, 52.9%. Moreover, the growth in the assay on SK-MEL-5 melanoma was 96.7%; in the assay on UACC-62 melanoma, 60.6%; in the assay on LOX IMVI melanoma it was 25.3%; in the assay on SK-MEL-28 melanoma, 84.4%; in the assay on SK-MEL-2 melanoma, 104%; in the assay on EKVX NSCLC, 60.6%. For the same compound, the growth in the assay on SN12C renal was 48.6%; with UO-31 renal it was 52.2%; in the assay with TK-10 renal it was 119%; with ACHN renal, 52.3%; with CAKI-1 renal, 73.6%; in the assay on A498 renal, 125%. Moreover, the growth was 26.8% in the assay with CCRF-CEM leukemia and 14.9% in the assay on MOLT-4 leukemia.
